Consider 27 compounds from PubChem BioAssay (NCATS).

Records with an inconclusive call do not appear. The source made the active and inactive calls. Calls follow the shape of the dose curve; as a rule, active = well fitted cell-killing curve with a large enough effect; inconclusive = small, poorly fitted or top-dose-only effect, or effect the other way; inactive = no such curve, though single readings can be large or run the other way.
Potency is read from the fitted curve at half-maximal effect.

This assay can be described thus: Quantitative High-Throughput drug screen in 47 multiple myeloma cell lines against the NCATS MIPE library collection: Delta47_JCRB cell viability assay (AID 1918925; also: nearly all actives have a fitted effect of over 45% in size). The settings on record: Delta47 myeloma viability, CellTiter-Glo ATP, 48 h; series mostly up to 45.8 µM; viability (% of DMSO): at the top concentration. Put shortly:
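CellTiter-Glo ATP luminescence gave viability after 48 h compound treatment at 37C of 500 multiple myeloma cells per well. Normalisation used DMSO-only wells as 100% and media-only wells as 0% viability; primary qHTS of approved and investigational drugs.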
With `COc1cc(N2CCC(N3CCN(C)CC3)CC2)ccc1Nc1ncc(Cl)c(Nc2ccccc2S(=O)(=O)C(C)C)n1`, the “viability (% of DMSO)” value was 4.63% (inactive).

As to `O=C(O)CCC1CCC(c2cc(F)ccc2F)(S(=O)(=O)c2ccc(Cl)cc2)CC1` (configuration not stated), the Potency was 5.9 µM (active).

`Oc1ccc(C2=Cc3ccc(O)cc3OC2)cc1`: the Potency is 0.833 µM (active).

As to `CCn1cc(C(=O)O)c(=O)c2ccc(C)nc21`, the “viability (% of DMSO)” value was 101% (inactive).

As for `CCNc1cc(NC2CCC(O)CC2)nc(Nc2ccc3c(ccn3Cc3ccccc3)c2)n1` (configuration not stated), the Potency is 18.7 µM (active).

As for `CCOC(=O)C1=C(N)Oc2ccc(Br)cc2C1C(C#N)C(=O)OCC` (configuration not stated), the Potency was 14.8 µM (active).

In the case of `CN1[C@@H]2CCC[C@@H]1CC(NC(=O)c1nn(C)c3ccccc13)C2` (some centres not stated), the “viability (% of DMSO)” value was 104% (inactive).

Turning to `CO[C@H]1C(=O)[C@]2(C)[C@@H](OC)C[C@H]3OC[C@@]3(OC(C)=O)[C@H]2[C@H](OC(=O)c2ccccc2)[C@]2(O)C[C@H](OC(=O)[C@H](O)[C@@H](NC(=O)OC(C)(C)C)c3ccccc3)C(C)=C1C2(C)C`, the “viability (% of DMSO)” value was 19.9% (inactive).

Take `O=C(Nc1cc(Cl)cc2c1[nH]c1cnccc12)c1cccnc1`: the Potency was 4.18 µM (active).

Turning to `CN1C[C@H]2c3ccccc3Oc3ccc(Cl)cc3[C@@H]2C1`, the “viability (% of DMSO)” value was 75% (inactive).

Consider `CC(C)[C@H](CO)Nc1nc(Nc2ccc(C(=O)O)c(Cl)c2)c2ncn(C(C)C)c2n1`, for which the Potency is 1.48 µM (active).

For the compound `CC(C)(C)COc1ccc(-n2cc(C(=O)O)cn2)cc1C#N`, the “viability (% of DMSO)” value was 113% (inactive).

For `NS(=O)(=O)c1cccc2c1C(=O)c1cccc(O)c1C2=O`, the Potency was 0.418 µM (active).

Regarding `O=C(CCCCCCC(=O)Nc1ccccc1)NO`, the Potency is 1.32 µM (active).

For the compound `CC(C)(C(=O)NCC(F)(F)C(F)(F)F)C(=O)N[C@@H]1C(=O)Nc2ccccc2-c2ccccc21`, the Potency was 20.9 µM (active).

`O=c1cc(-c2ccc(O)cc2)oc2cc(O)cc(O)c12`: the Potency was 10.5 µM (active).

In the case of `Cc1cccc(Nc2nc(-c3ccncc3)cs2)c1`, the Potency was 18.7 µM (active).

Take `O=C(Nc1ccccc1-c1cn2c(CN3CCNCC3)csc2n1)c1cnc2ccccc2n1`: the Potency was 4.69 µM (active).

Regarding `O=C1C(Cl)=C(NCCN2CCOCC2)C(=O)c2ncccc21`, the Potency was 7.43 µM (active).

Consider `c1ccc2c(Cc3c[nH]c4ccccc34)c[nH]c2c1`, for which the Potency was 0.935 µM (active).

On to `O=c1cc(CN2CCOCC2)occ1OCCCCCSc1ccnc2cc(C(F)(F)F)ccc12`, for which the Potency is 6.62 µM (active).

On to `C[C@]12CCC3c4ccc(O)cc4CCC3C1CCC2=O` (some centres not stated), for which the “viability (% of DMSO)” value was 81.2% (inactive).

For `CO[C@H]1C=CO[C@@]2(C)Oc3c(C)c(O)c4c(O)c(c5c(c4c3C2=O)NC2(CCN(CC(C)C)CC2)N=5)=NC(=O)C(C)=CC=C[C@H](C)[C@H](O)[C@@H](C)[C@@H](O)[C@@H](C)[C@H](OC(C)=O)[C@H]1C`, the “viability (% of DMSO)” value is 88.7% (inactive).

On to `COc1ccc(-c2coc3cc(O)cc(O)c3c2=O)cc1`, for which the “viability (% of DMSO)” value was 140% (inactive).

With `COc1cc(Nc2ncc(F)c(Nc3ccc4c(n3)NC(=O)C(C)(C)O4)n2)cc(OC)c1OC`, the Potency is 1.18 µM (active).

For the compound `O=C(N[C@@H](c1ccccc1)[C@@H]1CCCCN1)c1cccc(C(F)(F)F)c1Cl`, the Potency was 14.8 µM (active).

On to `Cc1c(NC(=O)c2ccc(C(C)(C)C)cc2)cccc1-c1cn(C)c(=O)c(Nc2ccc(C(=O)N3CCOCC3)cc2)n1`, for which the Potency is 23.5 µM (active).
